This is an account of results in PubChem BioAssay AID2017 (National Center for Advancing Translational Sciences (NCATS), 2009).

Records with an inconclusive call do not appear. Active and inactive are the calls of the source. Calls come from the whole dose curve; as a rule, active = well fitted curve in the direction sought with a large enough effect; inconclusive = small, poorly fitted or top-dose-only effect, or another doubt; inactive = no such curve, though single readings can be large or run the other way.

In this assay the target is 4-diphosphocytidyl-2-C-methyl-D-erythritol kinase, chloroplastic (Arabidopsis thaliana) (UniProt O81014). Put plainly: Confirmatory Assay for Inhibitors of Human Galactokinase (GALK): CDP-Me assay counterscreen. As to conditions: ATP depletion, Kinase-Glo luminescence. The source says:
NIH Molecular Libraries Probe Production Centers Network [MLPCN] NIH Chemical Genomics Center [NCGC] MLPCN Grant: R03 MH085689-01 Assay Submitter (PI): Kent Lai (University of Utah School of Medicine, 50 N Mario Capecchi Drive, Salt Lake City, UT 84132) NCGC Assay Overview The GHMP kinase family is a unique class of important enzymes that plays an essential role in many metabolic processes. It contains more than 170 protein members among which are the galactokinase (GALK) and the CMK enzymes. GALK plays a crucial role in galactose processing and is a potential therapeutic target for Classic Galactosemia (OMIM: 230400). CMK is involved for the non-mevalonate synthesis of isoprenoids precursors and natural products like sterols or ubiquinones which are important to many biological functions. […]
NCGC Assay Protocol Summary: Three uL/well of substrate solution (15 uM ATP, 30 uM CDP-ME, 20 mM HEPES pH8.0, 5 mM MgCl2, 40 mM KCl, 1 mM DTT, 0.01% BSA final concentration) was dispensed into 1536-well, assay plates (Greiner, solid white medium-binding plates) with Aurora Discovery BioRAPTR Flying Reagent Dispenser (FRD; Beckton-Dickenson). […] After 1 min, luminescence was detected with the ViewLux plate reader (Perkin Elmer, Waltham, MA) using a 1 sec exposure time and 2x binning settings.

4-diphosphocytidyl-2-C-methyl-D-erythritol kinase, chloroplastic (Arabidopsis thaliana), sequence (O81014 whole entry, looked up): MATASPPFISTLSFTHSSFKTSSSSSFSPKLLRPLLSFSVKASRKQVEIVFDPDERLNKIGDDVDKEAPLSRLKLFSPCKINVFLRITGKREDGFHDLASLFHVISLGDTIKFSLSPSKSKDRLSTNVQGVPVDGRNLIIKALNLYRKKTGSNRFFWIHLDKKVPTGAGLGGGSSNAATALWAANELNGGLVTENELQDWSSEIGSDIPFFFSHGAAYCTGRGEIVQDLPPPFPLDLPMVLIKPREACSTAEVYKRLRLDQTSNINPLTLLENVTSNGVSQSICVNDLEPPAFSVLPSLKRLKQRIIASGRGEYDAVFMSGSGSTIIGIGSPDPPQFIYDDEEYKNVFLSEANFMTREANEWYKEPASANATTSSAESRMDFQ

For the molecule `Cc1cc2c(C(C)C)c(O)c(O)c(C=O)c2c(O)c1-c1c(C)cc2c(C(C)C)c(O)c(O)c(C=O)c2c1O`, the Potency is 47.3 µM (active).
